# Hit rate of the full screen: of about 290,000 compounds, about 3,000 (1%) were called active. The full list was thinned out, with actives kept by preference. A number with no mark means an inactive call. Cut-off read from the data, not from the text of the source: active = inhibition mostly above about 36% (no sharp cut-off); inactive = mostly below about 34%.
# Assay: NOD1 signaling inhibitors, primary screen, cell-based, luminescence, uHTS (AID 1578);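 note: HEK-293T reporter cells stimulated with the NOD1 agonist gamma-tri-DAP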
# Conditions: NOD1-driven NF-kB luciferase reporter cells, at 4 µM, stronger effect = higher value
row,SMILES,inhibition
1,O=C1/C(=C/c2ccc(F)cc2)CCC1C1CCCC1 (stereo not given),-42.1%
2,CSc1ccc(OC2CCCCC2NS(=O)(=O)c2ccc(Cl)cc2)cc1 (stereo not given),8.3%
3,CCOc1ccc(Nc2ccnc3cc(Cl)ccc23)cc1,5.9%
4,Cc1nc2ccc(C(=O)NCc3ccc4c(c3)OCO4)cc2s1,11.9%
5,N#C/C(=C\N1CCN(Cc2ccc3c(c2)OCO3)CC1)c1nc2ccccc2s1,24.5%
6,c1ccc(COc2cccc(CNCc3cccnc3)c2)cc1,-20%
7,CC(=O)Nc1cccc(C(=O)/C=C/c2ccc(/C=C/C(=O)c3cccc(NC(C)=O)c3)cc2)c1,85.5% (active)
8,N#CC(c1nc2ccccc2nc1N1CCCCC1)S(=O)(=O)c1ccc(Cl)cc1 (stereo not given),88.1% (active)
9,CCOc1ccc2nc(C)cc(Nc3ccc(N4CCOCC4)cc3)c2c1,-31.4%
10,CC(C)(C)c1ccc(C(=O)N2CCN(c3nc4ccccc4o3)CC2)cc1,28.1%
11,COc1ccc(/C=N/NC(=O)Nc2nonc2N)cc1,-31.2%
12,Cc1ccc(CC(=O)Nc2ncc([N+](=O)[O-])s2)cc1,-37.4%
13,O=C(c1ccccc1)C1CCN(c2ncccc2[N+](=O)[O-])CC1,-8.7%
14,COc1cc(OC)cc(OCC(O)Cn2cnc(-c3ccccc3)c2)c1 (stereo not given),-19.2%
15,O=C(COC(=O)c1ccccc1C(=O)c1ccccc1)Nc1ccc(SC(F)F)cc1,7.1%
16,CCOc1cc(C2C(C(=O)OC)=CN(Cc3ccc(Cl)cc3)C=C2C(=O)OC)ccc1O,-1.2%
17,CCOC(=O)Cc1csc(NC(=O)CSc2nc(-c3ccccc3)c(C#N)c(=O)[nH]2)n1,-50.8%
18,COc1ccc(OC)c(-n2nnnc2SCC(=O)N2CCN(C(=O)c3ccco3)CC2)c1,-16.1%
19,CCCn1nc([N+](=O)[O-])c(C(C#N)c2nc3ccccc3s2)c(Cl)c1=O (stereo not given),63.6%
20,FC(F)(F)COc1nc(N2CCOCC2)nc(N(c2ccccc2)c2ccccc2)n1,-30.9%
21,Cc1cccc(Nc2ncnc3ccc(Br)cc23)c1,42.4%
22,COCCn1c(SCC(=O)Nc2cccc(C(=O)OC)c2)nc2ccccc2c1=O,2.6%
23,Cc1nc2ccccc2c(=O)n1N,-11.6%
24,CCc1ccc(/C=C(\Cl)c2nc3cc(Cl)ccc3c(=O)[nH]2)cc1,-10.4%
25,Cc1ccc(S(=O)(=O)c2nc(S(C)(=O)=O)sc2N2CCCCC2C)cc1 (stereo not given),55.1% (active)
